Results with a measured potency or affinity are listed apart.
Columns and labels:
Klebsiella pneumoniae = conditions: Concentration 32 ug.mL-1;; ASSAY_TEST Inhibition of Bacterial Growth; detection method Absorption (OD600); MEDIA CAMHB; plate type 384well; NBS; CORNING #3640; time 18 hr
Candida albicans = conditions: Concentration 32 ug.mL-1; ASSAY_TEST Inhibition of Fungal Growth; detection method Absorption (OD530)
Cryptococcus neoformans = conditions: Concentration 32 ug.mL-1; ASSAY_TEST Inhibition of Fungal Growth; detection method Resazurin; Absorption (OD600-OD570); plate type 384well; NBS; CORNING #3640

Row | Structure (SMILES) | Inhibition (Klebsiella pneumoniae) [%] | Inhibition (Candida albicans) [%] | Inhibition (Cryptococcus neoformans) [%]
1 | COc1cccc(-n2ccn3c(SCc4cccc(Cl)c4)nnc3c2=O)c1 | 8.66 | 0.25 | -7.39
2 | COc1ccc(NC(=O)Cn2nc3c(Sc4ccccc4)nccn3c2=O)cc1OC | 6.09 | 1.58 | -22.41
3 | CC(C)Cn1c(=O)c2sccc2n2c(=O)n(Cc3cccc(Br)c3)nc12 | 8.23 | -0.42 | -24.19
4 | COc1cccc(-n2ccn3c(SCc4ccccc4C)nnc3c2=O)c1 | 8.9 | 2.6 | -11.74
